This is a sample that favours compounds with a hit; in the whole collection about 1.2% have one here.
SKN-1 block – C. elegans SKN-1 inhibition. C. elegans VP596 Pgst-4::GFP/RFP ratio, acrylamide-induced, 24 h. inhibition, % at 21.8 µM. hit rate 0.49% among 360,000;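 active = interference check ratio from 0.5 to 1.5 plus GFP to RFP signal ratio inhibition reaching or exceeding a fixed threshold, cut at about 30% in these data, passing the limit was not always enough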
ABCB6 inh MLPCN – human ABCB6 transporter inhibition. K562-ABCB6 porphyrin accumulation, flow cytometry, 1 h; hits give low values. fluorescence ratio to DMSO, % at 10 µM. hit rate 0.19% among 360,000;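 active = fluorescence ratio to DMSO below 75%, the collection mean minus 3 SD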;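 also: signal is porphyrin accumulated inside mitochondria; 100% equals median channel fluorescence of DMSO control wells; lower ratio means ABCB6 inhibition with less porphyrin fluorescence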
VLA-4 inh – inhibition in a human VLA-4 binding assay; P13612; VLA-4 expressing cells, ligand binding flow cytometry; inhibition, % (about 7 µM as worked out from the volumes in the protocol); hit rate 0.2% among 330,000; in the data active = inhibition above about 50%
Platelet DG rel – modulates dense granule release in human platelets; human platelet-rich plasma, SFLLRN dense granule ATP release, luminescence; inhibition, %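 (compounds screened at 7.5 µM in platelet-rich plasma)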; hit rate 0.22% among 300,000; AID 1663;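 active = mean replicate score, as percent of positive control, at or above 50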
Yeast superoxide – yeast age-related superoxide inhibition as caloric restriction mimetic; S. cerevisiae aged cells, superoxide DHE fluorescence; hits give low values; superoxide response (% of plate mean), % at 10 µM; hit rate 0.18% among 330,000; AID 2690;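 active = superoxide response under a set limit, about three screen SD below normal, cut at about 65% in these data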;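 also: yeast aged for seven days with compound at 30 °C before DHE staining; 100% = average MFI of all compound-treated wells on the plate with controls excluded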
VLA-4 allo CP – confirmation of allosteric modulators of human VLA-4 integrin | shares compounds with VLA-4 inh | U937 cells, HUTS-21 LIBS mAb binding, flow cytometry; LDV ligand present at threefold Kd | inhibition, % at 6.7 µM | hit rate 2% among 1,300; in the data active = inhibition above about 40%;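 also: 0% = ligand without compound and 100% = no ligand background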
Numbers without * were called inactive; nt = not tested or not shown; ! = a repeat was not active.

SMILES	SKN-1 block	ABCB6 inh MLPCN	VLA-4 inh	Platelet DG rel	Yeast superoxide	VLA-4 allo CP
COc1cc2[nH]c(=O)c(C(=O)NCc3ccc(C)cc3)c(O)c2cc1OC	0.6	98.0	nt	nt	nt	nt
Cc1ccc(/C=N/NC(=O)CNC(=O)c2cccc([N+](=O)[O-])c2C)o1	-1.0	96.0	58.4*	1.3	102.2	5.3
CCN(C[C@H]1N[C@@](Cc2ccccc2)(C(=O)OC)[C@H]2C(=O)N(Cc3ccccc3)C(=O)[C@@H]12)C(C)=O	-19.9	98.0	8.4	nt	119.4	3.3
CCNC(=O)C1(C)CCN(C(=O)c2ccc(-c3ccccc3)cc2)C1 (stereo unspecified)	-2.2	106.0	nt	nt	nt	nt
Cc1ccc(C)c(C(O)c2ncc(-c3ccccc3F)[nH]2)c1 (stereo unspecified)	6.6	93.0	nt	nt	nt	nt
O=C(Nc1ccc(F)cc1)NC1(C(=O)NCc2ccco2)CCCCC1	8.9	84.0	51.9*	8.4	102.0	4.4
Cc1nc([N+](=O)[O-])c(SCC(N)=O)n1Cc1ccccc1	9.5	96.0	-9.5	-1.5	102.2	nt
CO[C@@]1(NC(=O)C2SC(=C(C(N)=O)C(=O)O)S2)C(=O)N2C(C(=O)O)=C(CSc3nnnn3C)CS[C@@H]21 (stereo partly specified)	-18.4	103.0	10.5	nt	101.0	nt
COc1ccc2sc(-c3ccccc3OC)c(-c3ccc(OCCN4CCOCC4)cc3)c2c1	-3.2	103.0	nt	nt	96.1	1.6
Nc1ccc(S(=O)(=O)Nc2ncccn2)cc1	-7.0	108.0	-1.8	4.5	90.0	nt
CCOC(=O)N1CCC2(CC1)CC(=O)c1cc(O)ccc1O2	19.0	98.0	109.4*	-2.4	93.6	10.4
CCCC[C@@H]1C=C(C(=O)O)[C@H](c2ccc(CC)cc2)N1S(=O)(=O)c1ccc(C)cc1	2.1	96.0	-9.9	nt	83.5	2.1
CCc1nc2c(OCc3ccccc3)cccn2c1N(Cc1ccccc1)C(C)=O	7.7	97.0	nt	nt	nt	nt
CCCc1ccc(C(O)c2ncc(-c3ccccc3F)[nH]2)cc1 (stereo unspecified)	5.0	105.0	nt	nt	nt	nt
CN(C(=O)Cn1c(=O)oc2ccccc21)C1CCCCC1	-0.8	95.0	-1.2	nt	76.9	9.0
CCN(C(=O)CSc1nc2ccc(C)cc2[nH]1)C1CCS(=O)(=O)C1 (stereo unspecified)	13.3	100.0	5.6	nt	87.0	nt
CCOC(=O)C1=C[C@@H](C2CCCCC2)N(S(=O)(=O)c2ccc([N+](=O)[O-])cc2)[C@H]1c1ccccc1	-12.5	97.0	nt	nt	nt	nt
CCOC(=O)C1CCCN(S(=O)(=O)c2cc3[nH]c(=O)c(=O)[nH]c3cc2C)C1 (stereo unspecified)	6.5	95.0	50.4*	3.4	97.4	-6.7
OCC1OC(n2cnc3c(NCc4ccccc4O)ncnc32)C(O)C1O (stereo unspecified)	-3.0	100.0	nt	nt	nt	nt
CO/N=C/CC(=O)c1ccc([N+](=O)[O-])c(CS(=O)(=O)c2ccc(Cl)cc2)c1	-2.4	93.0	41.8	1.9	129.0	-18.3
N/C(=N\OC(=O)c1ccccc1)c1ccccn1	8.3	105.0	3.9	15.2	132.8	nt
O=C(CSc1nnc(Nc2ccccc2)s1)NN1C(=O)NC2(CCCCC2)C1=O	-7.1	100.0	49.3	12.1	95.0	-7.7
O=C1NC[C@@H](CCCCN2C[C@H](Cc3ccc(O)cc3)N(CCc3ccccc3)C(=O)C2=O)N(CC2CCCCC2)C1=O	6.8	97.0	nt	nt	nt	nt
COc1cc(CCCN2C(=O)C(=O)NC[C@@H]2C(C)O)cc(OC)c1OC (stereo partly specified)	6.6	101.0	-6.0	-3.6	103.4	-4.1
CCOC(=O)[C@]12CCC=C1N(Cc1cccc3ccccc13)C(=O)[C@H](CC(=O)NCC1CCCCC1)C2	-4.2	94.0	nt	nt	nt	nt
SMILES	SKN-1 block	ABCB6 inh MLPCN	VLA-4 inh	Platelet DG rel	Yeast superoxide	VLA-4 allo CP
COc1cc(OC)cc(-c2sc3ccc(OC)cc3c2-c2ccc(OCCN3CCOCC3)cc2)c1	12.3	106.0	nt	nt	101.9	6.5
O=C1c2cc(S(=O)(=O)N(CCO)CCO)ccc2-c2ccc(S(=O)(=O)N(CCO)CCO)cc21	-13.7	97.0	-3.1	-13.0	102.7	nt
Cc1nc2ccccc2cc1OCc1ccccc1	31.7	92.0	5.2	4.8	94.0	nt
O=c1c2ccccc2nc(-c2ccc([N+](=O)[O-])cc2)n1O	-3.7	113.0	-13.4	-2.6	77.1	nt
Cc1ccc(N2CCN(C(=O)C(=O)c3ccc4c(c3)OCO4)CC2)cc1	0.5	nt	nt	nt	nt	nt
CSCCC(C(=O)Nc1c(C)cccc1C)n1c(COc2ccc(C)cc2)nc2ccccc21 (stereo unspecified)	-3.1	nt	nt	nt	nt	nt
COCCNC(=O)C1(C)CCN(C(=O)c2ccc(SC(F)(F)F)cc2)C1 (stereo unspecified)	2.6	93.0	nt	nt	nt	nt
CCc1nc2c(OCc3ccc(C(F)(F)F)cc3)cccn2c1N(C=O)Cc1ccc(OC)cc1	11.3	96.0	nt	nt	nt	nt
CN1CCN(c2nc(-c3ccccc3O)nc3ccccc23)CC1	2.3	97.0	46.6	3.7	96.2	7.0
CC(C)C(N)c1csc(Nc2ccc(S(C)(=O)=O)cc2)n1 (stereo unspecified)	3.8	97.0	nt	nt	nt	nt
CC(=O)Nc1ccc(N/C=C/C(=O)c2ccccc2)cc1	20.4	99.0	10.6	11.7	102.7	nt
N#C/C(=C\c1cc(O)c(O)c(O)c1)C(N)=O	9.3	93.0	4.1	1.3	90.6	2.4
COc1cc(NC(=O)C(c2ccccc2)c2ccccc2)c(C(=O)O)cc1OC	-9.0	99.0	8.5	-5.4	100.4	-1.6
Cn1c(Sc2nc3ccccc3n2C)nc2ccccc21	-12.2	99.0	68.1*	0.6	101.3	5.7
Clc1ccc(Cn2nnc(-c3ccc(CN4CCOCC4)cc3)n2)cc1	29.6	92.0	-2.6	-1.3	76.7	nt
Cc1nc([N+](=O)[O-])c(NCCO)n1Cc1ccccc1	-1.9	97.0	53.9*	7.7	107.0	2.7
CN(C)/C(=C\C(=O)c1ccccc1)C(=O)c1ccccc1	5.7	101.0	nt	nt	nt	-7.6
OC(Cc1cccc(Br)c1)c1ncc(-c2cccc(C(F)(F)F)c2)[nH]1 (stereo unspecified)	7.4	98.0	nt	nt	nt	nt
Cc1cc(Cl)c(S(=O)(=O)N2CCCC2)cc1OCC(=O)NC1CCCCC1	7.5	87.0	68.3*	2.1	137.5	6.5
COc1ccc(C(=O)/C=C/C(=O)N(CC(=O)NC2CCCCC2)Cc2cccs2)c(O)c1	-7.3	101.0	63.2*	23.4	94.6	28.5
CCOC(=O)CSc1nnc(CNC(=O)c2ccc(S(=O)(=O)N3CCOCC3)cc2)n1C	2.0	95.0	41.9	2.5	73.6	9.4
Cc1ccc(N(CC2=NCCN2)c2cccc(O)c2)cc1	1.0	105.0	55.5*!	9.9	100.9	5.6
O=S(=O)(Nc1ncccn1)c1ccc(F)cc1	-9.6	102.0	4.8	1.8	94.5	4.4
O=C(Nc1ccc(Oc2ccccc2)cc1)C1CC1	-6.1	97.0	5.2	6.3	102.3	nt
COc1ccc(-n2nnnc2C(c2ccccc2)N2CCN(C/C=C/c3ccccc3)CC2)cc1 (stereo unspecified)	14.2	101.0	nt	nt	nt	nt
